The values that follow come from PubChem BioAssay (EPA / NIEHS).

The source holds several records for some structures; these can differ, active in one and inactive in another. The source made the active and inactive calls. Rule for the calls: active = hit-call score of the fitted dose curve at least 0.9, where 1 is the maximum; inactive = score below 0.9.

The assay can be described thus: ATG_TCF_b_cat_CIS: Attagene CIS-FACTORIAL HepG2 Assay for human T-Cell-Factor with beta-catenin (TCF/b-cat) (AID 2282965). The conditions noted are these: HepG2 TCF/beta-catenin cis-reporter transcription, actives raise or lower the signal. The protocol: ATG_CIS is a cell-based, multiplexed-readout assay that uses HepG2, a human liver cell line, with measurements taken at 24 hours after chemical dosing in a 24-well plate.ATG_TCF_b_cat_CIS is one of 52 assay component(s) measured or calculated from the ATG_CIS assay. It is designed to make measurements of mRNA induction, a form of inducible reporter, as detected with fluorescence intensity signals by Reverse transcription polymerase chain reaction (RT-PCR) and Capillary electrophoresis technology.Data from the assay component ATG_TCF_b_cat_CIS was analyzed into 1 assay endpoint. This assay endpoint, ATG_TCF_b_cat_CIS, was analyzed with bidirectional fitting relative to DMSO as the negative control and baseline of activity. Using a type of inducible reporter, measures of mRNA for gain or loss-of-signal activity can be used to understand the reporter gene at the transcription factor-level as they relate to the gene TCF7 and TCF7L2 and LEF1 and TCF7L1. Furthermore, this assay endpoint can be referred to as a primary readout, because this assay has produced multiple assay endpoints where this one serves a reporter gene function. To generalize the intended target to other relatable targets, this assay endpoint is annotated to the dna binding intended target family, where the subfamily is HMG box protein.
Human liver HepG2 cells are transiently transfected with multiple reporter transcription units (MRTUs) in 6-well plates using FuGene 6 reagent (Roche; 3 ml FuGene/1 mg DNA). The MRTU constructs are regulated by a cis-regulating element (promoter). […] A major difference between the CIS and TRANS system is that in CIS activities of endogenous TFs are measured, whereas the TRANS assay evaluates changes in activities of exogenous, chimeric NR-Gal4 proteins. […] At the end of 24 hour incubation, total RNA was isolated using TriZol reagent (Invitrogen). The isolated RNA is then reverse-transcribed using oligo(dT) primer and Mo-MLV reverse transcriptase (Invitrogen) with DNAse I (Ambion) treatment for 30 min. The one-tenth of the produced cDNA was amplified by PCR using Taq DNA polymerase (Invitrogen) and two reporter sequence-specific primers. The PCR products were fluorescently labeled by primer extension with 6-arboxyfluorescein (6-FAM) 5'-labeled reporter sequence-specific primer (2 min at 95 C, 20 s at 68 C and 10 min at 72 C) and these products were digested with 5U of HpaI (New England Biolabs) for 2h at 37 C. The fragments were purified using Qiaquick PCR columns (Qiagen), analyzed on an ABI 3130xL genetic analyzer (Applied Biosystems) with peak positions identified by using a set of X-rhodamine (ROX)-labeled MapMarker1000 molecular weight standards (BioVentures). The raw capillary electrophoresis data was processed using Attagraph software (Attagene).
For the compound `CN(C)CCCN1c2ccccc2Sc2ccc(Cl)cc21`, the AC50 (usually the concentration giving half of the maximal activity seen) was 7.68 µM (active).

As to `CC(=O)CC(c1ccccc1)c1c(O)c2ccccc2oc1=O` (stereo not given), the outcome was inactive.

As for `CC(N)=O`, the call was inactive.

For the compound `C=CCc1ccc(OC)c(OC)c1`, the call was inactive.

As to `COC(=O)CCCC(=O)OC`, the call was inactive.

On to `CCCCCCCC(=O)OC`, for which the result was inactive.

Regarding `CS(=O)(=O)c1ccc([C@@H](C[C@H]2CCC(=O)C2)C(=O)Nc2cnccn2)cc1Cl`, the outcome was inactive.

As to `Nc1nc(Cl)nc2c1ncn2[C@H]1C[C@H](O)[C@@H](CO)O1`, the outcome was inactive.

In the case of `O=C(NS(=O)(=O)/C=C/c1cccs1)c1ccc(F)cc1Br`, the AC50 is 11.4 µM (active).

With `N[C@@H](Cc1c[nH]c2ccccc12)C(=O)O`, the result was inactive.

As to `CCCCCCC(CCCCCCCCCCC(=O)OCC(COC(C)=O)OC(C)=O)OC(C)=O` (stereo not given), the AC50 is 50 µM (active).

Turning to `Cn1cnc2c1c(=O)[nH]c(=O)n2C`, the call was inactive.

`CCC(C)N(C)C(=O)c1cc2ccccc2c(-c2ccccc2Cl)n1` (stereo not given): the half-maximal activity concentration (AC50) is 41.7 µM (active).

Consider `Cc1cn([C@H]2C=C[C@@H](CO)O2)c(=O)[nH]c1=O`, for which the outcome was inactive.

As for `CCCCC(CC)COC(=O)CCCCCCCC(=O)OCC(CC)CCCC` (stereo not given), the compound was classed as inactive.

As for `CC(=O)S[C@H](C(=O)N[C@H]1Cc2ccccc2[C@H]2CCC[C@@H](C(=O)O)N2C1=O)C(C)C`, the call was inactive.

As for `CC(C)NCC(O)c1ccc(O)c(O)c1` (stereo not given), the compound was classed as inactive.

`Cc1ccc(-c2cc(C(F)(F)F)nn2-c2ccc(S(N)(=O)=O)cc2)cc1`: the outcome was inactive.

Take `CC(=O)[C@@]1(O)CC[C@H]2[C@@H]3CCC4=CC(=O)CC[C@]4(C)[C@H]3CC[C@@]21C`: the outcome was inactive.

Regarding `CC1=C(C)S(=O)(=O)CCS1(=O)=O`, the compound was called inactive.

In the case of `CCCCc1nc2cccnc2n1Cc1ccc(-c2ccccc2-c2nnn[nH]2)cc1`, the result was inactive.

`CCCC(=O)O`: the call was inactive.

As to `COc1ccc(C(=O)Nc2nc3ccccc3c(NCc3ccccc3)c2C#N)cc1`, the compound was classed as inactive.

Turning to `CN(C)CCCN(C)CCCN(C)C`, the result was inactive.

Consider `COc1ccc(OC(F)(F)F)cc1CN[C@H]1CCCN[C@H]1c1ccccc1`, for which the compound was called inactive.

Consider `O=C(O)c1[nH]n(-c2ccc(S(=O)(=O)O)cc2)c(=O)c1N=Nc1ccc(S(=O)(=O)O)cc1`, for which the outcome was inactive.

Consider `O=C(N[C@@H](c1ccccc1)[C@@H]1CCCCN1)c1cccc(C(F)(F)F)c1Cl`, for which the half-maximal activity concentration (AC50) is 16.6 µM (active).

As to `CCCCC(CC)CO` (stereo not given), the compound was classed as inactive.

`O=C(Oc1ccccc1)c1cccc(C(=O)Oc2ccccc2)c1`: the result was inactive.

Turning to `O=C1OC(c2ccc(O)cc2)(c2ccc(O)cc2)c2ccccc21`, the AC50 was 27.5 µM (active).

Turning to `COC(=O)CCC(=O)OC`, the compound was classed as inactive.

Regarding `CC(=O)O[C@]1(C(C)=O)CC[C@H]2[C@@H]3C=C(Cl)C4=CC(=O)[C@@H]5C[C@@H]5[C@]4(C)[C@H]3CC[C@@]21C`, the compound was called inactive.

Take `CCCCCCCCCCCCCCCCO`: the half-maximal activity concentration (AC50) is 159 µM (active).

Regarding `CCOCCOCCO`, the call was inactive.

With `CCCCOC(=O)CCCCC(=O)OCCCC`, the compound was classed as inactive.

With `CCc1cc(C2=C(C(=O)O)N(c3ccccc3C(F)(F)F)S(=O)(=O)c3ccccc32)cc2c1OCO2`, the half-maximal activity concentration (AC50) was 122 µM (active).

Turning to `CC(=O)OCC(COC(C)=O)OC(C)=O`, the call was inactive.

In the case of `CC(C)(O)c1ccc(CNC(=O)c2cccnc2Oc2ccc(F)cc2)cc1`, the result was inactive.

In the case of `COC(=O)[C@H]1[C@H]2C[C@@H]3c4[nH]c5cc(OC)ccc5c4CCN3C[C@H]2C[C@@H](OC(=O)c2cc(OC)c(OC)c(OC)c2)[C@@H]1OC`, the AC50 is 7.31 µM (active).

For `CC(C)(C)c1ccccc1`, the call was inactive.
